# Bioassay records from PubChem.
# Shown are actives, neighbours in structure and some others; about 6.1% of the full set was active somewhere.
# D1 ag = activates the human D1 dopamine receptor; P21728; HEK293 T-REx D1 cells, calcium flux, agonist mode; activation, % at 2 µM; 360,000 tested, 1% active; AID 504660; in the data active = activation above about 30%
#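 Tetracycline-induced HEK293 TREx D1 cells, force-coupled to calcium signalling, were dye-loaded with a no-wash calcium kit. Compound was pin-added after a 10 s baseline. Fluorescence was read kinetically at 1 cycle/s for 180 s, with calcium rises flagged as agonism.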
# D1 antag = antagonists of human D1 dopamine receptor; P21728; HEK293 TREx D1 cells, calcium flux, dopamine EC80; hits give low values; activity change, negative = inhibition, % at 10 µM; 360,000 tested, 3.2% active; AID 504652; in the data active = activity change below about -30%
#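 Kinetic fluorescence of a calcium dye serves as the read-out. D1-expressing Hek293 Trex cells, induced overnight at 30 C, are exposed to compound for 180 s before an EC80 dopamine addition, then read 180 s further.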
# D3 antag = blocks the human D3 dopamine receptor; P35462; D3R cells, DiscoveRx beta-arrestin luminescence, antagonist mode; hits give low values; max response, negative = inhibition, %; 360,000 tested, 2.5% active; AID 652054; in the data active = max response below about -50%; inconclusive = no clear call, values can overlap the other calls
# Target sequence (P35462 whole entry, looked up): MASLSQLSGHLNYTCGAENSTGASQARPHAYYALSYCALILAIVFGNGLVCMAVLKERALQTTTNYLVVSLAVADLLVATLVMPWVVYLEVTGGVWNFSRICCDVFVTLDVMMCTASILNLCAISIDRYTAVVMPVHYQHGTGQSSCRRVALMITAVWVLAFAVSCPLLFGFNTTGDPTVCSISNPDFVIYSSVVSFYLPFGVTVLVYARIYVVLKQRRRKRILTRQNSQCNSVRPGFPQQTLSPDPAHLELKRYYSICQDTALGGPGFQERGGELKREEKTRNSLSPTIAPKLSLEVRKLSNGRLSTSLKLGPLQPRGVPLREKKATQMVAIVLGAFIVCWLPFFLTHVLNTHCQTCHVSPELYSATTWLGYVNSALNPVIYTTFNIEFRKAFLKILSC
#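 Cells plated overnight at 1500 cells/well, then exposed to library compounds with dopamine controls for 90 minutes at 37 degrees C. DiscoveRx reagent added for 30–60 minutes at room temperature; luminescence read, quantitative HTS format.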
# D3 ag = agonists of human D3 dopamine receptor; D3R DiscoveRx beta-arrestin cells, luminescence, 90 min; max activation, %; AID 652048; 410,000 tested, 0.58% active; P35462; in the data active = max activation above about 30%
#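 Agonist-mode cell screen: cells plated at 1500/well and incubated overnight at 37 °C, then exposed to library compounds for 90 min at 37 °C. Detection reagent was added for 30–60 min at room temperature, and luminescence was read.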
# D1 potentiator = potentiators of human D1 dopamine receptor; P21728; HEK293 TREx D1 cells, calcium flux, dopamine EC20 potentiation; potentiation, % at 10 µM; 360,000 tested, 0.036% active; AID 504651; in the data active = potentiation above about 30%
# Hits are given with their value; 0 = inactive; ? = inconclusive; - = no result given.
SMILES,D1 ag,D1 antag,D3 antag,D3 ag,D1 potentiator
N#CCC1c2ccccc2CCN1C(=O)Nc1cccc(C(F)(F)F)c1 (configuration not stated),0,0,0,0,0
CC(=O)c1cccc(NC(=O)c2nc3ccccc3n(C)c2=O)c1,0,0,-,0,0
COc1cccc(/C=C/c2ccc3cccc(O)c3n2)c1OC,0,0,-160,0,0
N#Cc1ccc(S(=O)(=O)N2CCC(Oc3cccc(C(F)(F)F)c3)CC2)cc1,0,0,-,0,0
COCc1ccc(C(=O)N2CCCC(C(=O)c3cccc(C(F)(F)F)c3)C2)o1 (configuration not stated),0,0,0,0,0
O=C(c1cccs1)N1CCN(CCCc2ccccc2)CC1,0,0,-65,0,0
COc1ccccc1N1CCN(C(=O)c2ccc3c(c2)N(Cc2ccccc2)C(=O)c2ccccc2S3(=O)=O)CC1,0,0,-,0,0
COc1ccc(NC(=O)c2sc3nc(C)c(C(=O)Nc4ccc(C)cc4C)c(-c4ccc(Cl)cc4)c3c2N)cc1,0,0,-,0,0
Cc1ccc(-n2c(=O)c3c4c(sc3n(CC(=O)c3ccc(Cl)cc3)c2=O)CCC4)cc1C,0,0,-,0,0
O=C(COc1ccc([N+](=O)[O-])cc1)NNC(=O)Nc1ccc([N+](=O)[O-])cc1,0,0,?,0,0
CCN(Cc1nc(-c2cccc(C)c2)no1)C(=O)c1ccc2c(c1)OCO2,35.0,0,0,0,-
Cc1ccc(CCNC(=O)c2ccc3c(c2)c(C)c(C)n3Cc2ccccc2)cc1,0,0,-,0,0
O=C(NCCCN1CCN(c2ccccc2F)CC1)C1CCN(S(=O)(=O)N2CCOCC2)CC1,0,-87.7,?,0,0
N#C/C(=C\c1ccc(N2CCCCC2)o1)C(N)=O,37,0,0,0,0
CN1CCN(C(=O)C2=C[C@H](c3ccc(Br)cc3)C[C@H](OCCCCO)O2)CC1,0,0,0,0,0
COc1cc2cc(C(=O)N[C@@H](Cc3ccccc3)C(=O)O)n(C)c2c(OC)c1OC,0,0,0,0,0
N#C/C(=C/c1ccc(N2CCOCC2)o1)c1nc2ccccc2[nH]1,64,0,0,0,0
Cc1nn(CC(=O)Nc2ccncc2)c(C)c1[N+](=O)[O-],0,0,?,0,0
COc1cccc(C(=O)Nc2ccccc2OCc2cc(=O)n3ccccc3n2)c1,0,-34,-,0,0
CCN(CC)S(=O)(=O)c1ccc2c(c1)C(=NO)c1cc(S(=O)(=O)N(CC)CC)ccc1-2,0,0,-80,0,0
O=C(Oc1ccc(/C=N/Nc2ccccc2)cc1)c1ccccc1,-,-,0,0,-
COCCNC(=O)CSc1nc(-c2ccc(F)cc2)[nH]c1-c1ccc(Cl)cc1,0,0,-,0,0
O=C(CCNC(=O)c1ccccc1)Oc1ccc([N+](=O)[O-])cc1,0,-46.0,0,0,0
CC(=O)c1c(C)[nH]c(C(=O)OCC(=O)Nc2ccc(Cl)c(S(=O)(=O)N(C)C)c2)c1C,0,0,0,0,0
COc1ccc([C@H]2CC(=O)C=C(c3ccc(CNC(=O)OC(C)(C)C)cc3)C2)cc1,0,0,0,49,0
SMILES,D1 ag,D1 antag,D3 antag,D3 ag,D1 potentiator
C/C(O)=c1/ccc2cccc3nc(C)nc1c23,47,0,0,0,0
Clc1ccc(N2CCN(c3ncnc4c3nc3n4CCCC3)CC2)cc1,0,0,-,0,0
NC(=O)C1CCN(c2csc3ccc(F)cc3c2=O)CC1,0,0,-,0,0
CC(O)(c1ccc(F)c(F)c1)c1nc(-c2ccc3ccccc3c2)cs1 (configuration not stated),-,-,-56,0,-
CCOC(=O)Cn1c(=O)oc2cc(S(=O)(=O)N3CCN(c4ccc(F)cc4)CC3)ccc21,0,0,-,0,0
O=C1C=C(O)c2cccc(O)c2C1=O,0,0,0,0,0
Clc1cccc(-n2ncc3c(Nc4ccc5c(c4)OCCO5)ncnc32)c1,0,0,-,0,0
CC(=O)c1ccc(N2CCN(c3ncnc4c3cnn4-c3cc(Cl)ccc3C)CC2)cc1,0,0,-,0,0
COc1cccc(NC(=O)N(Cc2c[nH]c3ccccc23)C2CCCCCC2)c1,0,0,-,0,0
O=C(C=Cc1ccccc1)NCCNC(=O)C=Cc1ccccc1,-,-,0,0,-
O=C(c1c(F)cccc1F)N1CCCC(c2nc(-c3ccc(Cl)cc3)no2)C1 (configuration not stated),0,0,0,0,0
Cc1ccccc1NS(=O)(=O)c1ccc(Br)s1,50,0,-,0,0
C=CCNCCCOc1ccc(Cl)cc1Br,0,0,-67,0,0
O=C1c2ccccc2C(=O)N1CCc1csc(-c2ccc(F)cc2)n1,0,0,0,30.2,0
CC(=O)Nc1ccc(N2CCc3c(C)c(C#N)c4nc5ccccc5n4c32)cc1,47,0,-,-,0
CC(=O)Cc1nsc(NC(=O)c2ccc(-c3cccc(C(F)(F)F)c3)o2)n1,0,0,0,0,0
Cn1c(-c2nonc2N)nc2ccccc21,0,0,0,0,0
O=C(COC(=O)c1cccc(S(=O)(=O)N2CCc3ccccc3C2)c1)NCc1ccco1,0,0,0,0,0
CCOCCCNC(=O)C1CCN(C(=O)c2cc3sccc3n2C)CC1,0,-83.6,-,0,0
C=CCn1c(=O)n([C@@H]2O[C@H](CO)[C@@H](O)[C@H]2O)c2nc(N)[nH]c(=O)c21,-,-,-,0,-
Cc1ccc(C(=O)N(CC(=O)NC2CCCC2)c2ccc3c(c2)OCCO3)s1,0,-55,0,0,0
Cc1ccc(CN2CCN(/N=C/c3ccc(C(=O)O)cc3)CC2)cc1,0,0,0,0,0
Cc1nnc(SC(C)C(=O)Nc2ccc(S(=O)(=O)N3CCCCC3)cc2)s1 (configuration not stated),0,0,0,0,0
COc1ccc(OC)c(CCNC(=O)CN2C(=O)COc3ccc(S(=O)(=O)N4CCCCCC4)cc32)c1,0,0,-,0,0
CN[C@H](CC(C)C)C(=O)N[C@H]1C(=O)N[C@@H](CC(N)=O)C(=O)N[C@H]2C(=O)N[C@H]3C(=O)N[C@H](C(=O)N[C@@H](C(=O)O)c4cc(O)cc(O)c4-c4cc3ccc4O)[C@H](O)c3ccc(c(Cl)c3)Oc3cc2cc(c3O[C@@H]2O[C@H](CO)[C@@H](O)[C@H](O)[C@H]2O[C@H]2C[C@](C)(N)C(O)[C@H](C)O2)Oc2ccc(cc2Cl)[C@H]1O (some centres not stated),-,-,-,0,-
OCC1(Cc2ccc(Cl)cc2)CCN(CCCc2ccccc2)CC1,0,0,-65,0,0
Nc1ccc(NC(=S)Nc2ccccc2)cc1,0,-56.9,0,0,0
CN(C(=O)CSc1nc2ccccc2n1CC(=O)N(C)c1ccc(F)cc1)c1ccccc1,0,0,-,0,0
CN1CCc2c(sc3c2C(=O)NC(c2ccc(C(C)(C)C)cc2)N3)C1 (configuration not stated),37,0,-,0,0
CC(C)Nc1nc(NC(C)(C)C)nc(Oc2ccc(=O)n(-c3ccccc3)n2)n1,36.8,0,0,0,0
